Results reported in PubChem BioAssay (NCI).
About 79,000 compounds went through this panel and 15% of them were active in at least one assay; those are over-represented in the sample as a whole. Active and inactive are the calls of the source. No stated cut-off is given here; in the data, active means growth inhibition above about 70%; inactive means the rest.

What was measured:
[1] = NCI Yeast Anticancer Drug Screen. Data for the rad50 strain (AID 155);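 further: 0% = growth of vehicle-only cultures of the same strain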; settings: S. cerevisiae rad50 strain growth inhibition; at 50.0 µM; active compounds read high
Method in brief: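 Cells are treated with compound, grown, and their growth is then scored against vehicle-only cultures of the same repair-deficient yeast strain.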

[2] = NCI Yeast Anticancer Drug Screen. Data for the mec2-1 strain (AID 157); settings: S. cerevisiae mec2-1 strain, at 50.0 µM, active compounds read high
Method in brief: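 mec2-1 yeast strain, carrying an alteration in DNA damage repair or cell cycle control, was exposed to compounds; growth inhibition was measured relative to vehicle-treated controls.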

[3] = NCI Yeast Anticancer Drug Screen. Data for the sgs1 mgt1 strain (AID 161);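 further: 0% = growth of cultures given vehicle only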; settings: S. cerevisiae sgs1 mgt1 strain, at 50.0 µM, active compounds read high
Method in brief: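 Percent growth inhibition was derived by comparing compound-exposed mutant yeast with vehicle-exposed cultures. The strain carries alterations in DNA damage repair.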

[4] = NCI Yeast Anticancer Drug Screen. Data for the cln2 rad14 strain (AID 165);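 further: 0% = growth equal to vehicle treated cultures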; settings: S. cerevisiae cln2 rad14 strain, at 50.0 µM, active compounds read high
Method in brief: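 Yeast carrying cln2 and rad14 alterations (cell cycle control and DNA damage repair) were exposed to compounds. Growth inhibition was measured against vehicle-treated controls.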

[5] = NCI Yeast Anticancer Drug Screen. Data for the bub3 strain (AID 167); settings: S. cerevisiae bub3 mutant strain, at 50.0 µM, active compounds read high
Method in brief: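 Part of a panel of yeast mutants defective in DNA damage repair or cell cycle regulation. Each strain is grown with compound, and inhibition is calculated relative to solvent-treated cultures.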

[6] = NCI Yeast Anticancer Drug Screen. Data for the mlh1 rad18 strain (AID 175); settings: S. cerevisiae mlh1 rad18 strain growth inhibition; at 50.0 µM; active compounds read high
Method in brief: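 Growth inhibition of the yeast strain was measured after compound exposure and expressed relative to vehicle-treated controls. The strain carries defined defects in DNA damage repair.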

Measured: growth inhibition

O=C1c2cc(O)c(O)cc2O[C@H](c2ccc(O)c(O)c2)[C@H]1O
inactive: [1] 2.15% | [2] -35.1% | [3] 11.8% | [4] 16.2% | [5] -8.7% | [6] -46.7%

CCCCCCC(=O)OC(C)CC(C)C (stereo unspecified)
inactive: [1] 6.25% | [2] 2.75% | [3] -0.75% | [4] -11.2% | [5] -3.7% | [6] 24.2%

Fc1cccc(-c2nnc(-c3ccccc3)o2)c1
inactive: [1] 34.1% | [2] 23.1% | [3] 28.9% | [4] 19.4% | [5] 37.8% | [6] -1.65%

O/N=C1/CC2CCCCC2CC1(O)c1ccccc1 (stereo unspecified)
inactive: [1] 17.3% | [2] 19.1% | [3] 17.6% | [4] 18.4% | [5] -3.55% | [6] 30.4%

OCC(O)COc1ccccc1F (stereo unspecified)
inactive: [1] 11.5% | [2] -6.35% | [3] -11.2% | [4] -13.2% | [5] -7.5% | [6] 10.8%

C=CCOC(=O)OC(C)C(=O)OCC=C (stereo unspecified)
inactive: [1] 27% | [2] 13.1% | [3] 15.4% | [4] 7.55% | [5] -2.25% | [6] -2.5%

COC(OC)c1cccc2c1C(=O)CCC1(CC2)OCCCCO1
inactive: [1] 0.3% | [2] -21.1% | [3] -22.8% | [4] 3.6% | [5] -39.9% | [6] -11.2%

c1ccc2cc3ccccc3cc2c1
inactive: [1] 5.75% | [2] 10.7% | [3] -18.5% | [4] -42.6% | [5] -0.85% | [6] 3.7%

O=C(O)C1CC2C3CC(C(=O)O)C(C3)C2C1 (stereo unspecified)
inactive: [1] -15.8% | [2] -24.7% | [3] -5.55% | [4] -1.85% | [5] -10.8% | [6] -13.9%

Cc1ccc(NC(=O)Nc2cccc(C(F)(F)F)c2)cc1NC(=O)Nc1cccc(C(F)(F)F)c1
inactive: [1] 2.75% | [2] 15% | [3] 31.9% | [4] 23.7% | [5] -6.6% | [6] 29.6%

CCC1N=C(N)N=C(N)N1c1ccc(Cl)c(Cl)c1 (stereo unspecified)
inactive: [1] 16.2% | [2] 11.6% | [3] 9.25% | [4] -8.7% | [5] 10.7% | [6] 37.8%

CCCc1c(C(=O)O)c(-c2cccc3ccccc23)c(CCC)c2c1-c1cccc3cccc-2c13
active: [3] 76% | [4] 71.2% | [6] 73.5%
inactive: [1] 54.5% | [2] 35% | [5] 30.2%

CCOC(=O)C(Cc1c[nH]c2ccccc12)NCCN (stereo unspecified)
inactive: [1] -4.85% | [2] 4.8% | [3] -1.45% | [4] -9.95% | [5] -7.25% | [6] -3.8%

CCCOC(=O)/C(C)=C\c1ccccc1
inactive: [1] 21% | [2] 15.9% | [3] 17.6% | [4] 15.3% | [5] -0.6% | [6] 16.9%

Cc1c([N+](=O)[O-])cc2c(c1[N+](=O)[O-])C(C)(C)C(C)CC2(C)C (stereo unspecified)
inactive: [1] 1.2% | [2] -15.8% | [3] 6.45% | [4] -15% | [5] 45.7% | [6] -10.9%

Cn1c(=O)c2nsnc2n(C)c1=O
inactive: [1] -21.1% | [2] -11% | [3] -14.2% | [4] -25.3% | [5] -3.7% | [6] 14.1%

COc1ccc2c(c1)OC(C)(C)C(c1ccccc1)=C2c1ccc2c(c1)NCCO2
inactive: [1] 1% | [2] -2.35% | [3] 11.1% | [4] -38.5% | [5] -22.6% | [6] 32.2%

O=C1c2ccccc2C(=O)N1CC#CCN1C(=O)c2ccccc2C1=O
inactive: [1] -6.95% | [2] -31.8% | [3] 19.6% | [4] -5.05% | [5] -2.65% | [6] -5.75%

CCCCCCCCCC(=O)N/N=C/c1ccco1
inactive: [1] 51.7% | [2] 59.6% | [3] 63% | [4] 44.9% | [5] 69.4%
active: [6] 78%

NC(=S)NNC(N)=S
inactive: [1] 2.2% | [2] -12.9% | [3] -7.3% | [4] 17.4% | [5] -3.2% | [6] 24.5%

O=C(O)CN1C(=O)NC(C2CC2)(C2CC2)C1=O
inactive: [1] -3.15% | [2] -7.15% | [3] -12.8% | [4] -23.2% | [5] 8.85% | [6] 6.6%

Nc1ccc2ccsc2c1
inactive: [1] 1.6% | [2] -22.7% | [3] 26.2% | [4] 17.1% | [5] 12.9% | [6] 35.5%

COc1ccc2nc(C3CCCCC3C(=O)O)cc(C)c2c1 (stereo unspecified)
inactive: [1] -9.2% | [2] -5.35% | [3] -5.8% | [4] -27.1% | [5] -4.3% | [6] -1.45%

CC(O)c1cccc(C(C)(C)O)c1Sc1c(C(C)(C)O)cccc1C(C)(C)O (stereo unspecified)
inactive: [1] 13% | [2] 7.8% | [3] 10.1% | [4] -0.75% | [5] 6.25% | [6] -14.6%

COC(=O)C1(C(=O)OC)C2CCCCC21 (stereo unspecified)
inactive: [1] 4.65% | [2] 9.3% | [3] -6.6% | [4] 12.8% | [5] -13.9% | [6] 7.1%

COc1cccc(N2C(=O)/C(=C/c3ccc(N(CCC#N)CCC#N)cc3)N=C2c2cc([N+](=O)[O-])ccc2Cl)c1
inactive: [1] 7.9% | [2] 27.9% | [3] 40.8% | [4] 32% | [5] 32.1% | [6] 28.9%

CC(Cc1ccco1)(C(=O)O)C(=O)O
inactive: [1] 11.8% | [2] 16.3% | [3] -14.8% | [4] -1.3% | [5] -11.8% | [6] -11.6%

CCCCC(O)(CCCC)CC(C)(C)C
inactive: [1] -3.3% | [2] 1.6% | [3] -9% | [4] 18.7% | [5] 2.65% | [6] -1.35%

CC12CCCC1C1CC=C3CC(SC4CCC5(C)C(=CCC6C7CCCC7(C)CCC65)C4)CCC3(C)C1CC2 (stereo unspecified)
inactive: [1] -2.05% | [2] -0.25% | [3] -21.5% | [4] -37.9% | [5] -17.6% | [6] -21.6%

CCc1cc(CC)n2cnnc2n1
inactive: [1] 16.7% | [2] -3.75% | [3] -9% | [4] -29.6% | [5] 7.2% | [6] -8.5%

O=C(O)CNC(=O)NC(Cc1ccccc1)C(=O)O (stereo unspecified)
active: [4] 71.5%
inactive: [1] 9.1% | [2] 12.4% | [3] -0.45% | [5] 18.6% | [6] 8%

Cn1ccccc1=O
inactive: [1] 36.8% | [2] -26.7% | [3] -8.55% | [4] -56.5% | [5] 3.4% | [6] 27.2%

O=C(Sc1c(-c2ccccc2)c(=O)n(-c2ccccc2)c(=S)n1-c1ccccc1)c1ccc(Cl)cc1
inactive: [1] 2.75% | [2] 3.9% | [3] 16.1% | [4] -4.35% | [5] 5.4% | [6] 12.8%

c1ccc(SCc2ccc3c(c2)OCO3)cc1
inactive: [1] 27.4% | [2] 1.4% | [3] 18.2% | [4] 9.25% | [5] 18.8% | [6] 16.8%

CN(C)c1ccc(/C=C/c2ccnc3ccc(Cl)cc23)cc1
inactive: [1] 23% | [2] 22.5% | [3] 32.1% | [4] 5.85% | [5] 21.6% | [6] 34%

CCOC(=O)/C(C)=C(/C)Nc1ccccc1
inactive: [1] 1.45% | [2] 3.8% | [3] -1.25% | [4] -28.9% | [5] -10.1% | [6] 2.7%

CC(O)COc1ccc(OCc2ccccc2)cc1 (stereo unspecified)
inactive: [1] 26.6% | [2] 34.6% | [3] 49.9% | [4] 10.2% | [5] 46.5% | [6] 33.9%

CNc1nc(Cl)nc2c1nc(SC)n2-c1ccccc1
inactive: [1] 7.15% | [2] -17.8% | [3] 4.2% | [4] -13.2% | [5] 18.2% | [6] 17.4%

COc1cc2c(cc1OC)C(c1ccc([N+](=O)[O-])c(C)c1)=NCC2
inactive: [1] 28.1% | [2] -15.7% | [3] 39.5% | [4] 15.3% | [5] 19.4% | [6] 0.25%

Clc1ccc(N=Cc2ccc(C=Nc3ccc(Cl)cc3)cc2)cc1
inactive: [1] 8% | [2] 9.25% | [3] 24.1% | [4] 21.6% | [5] 15% | [6] 19.9%

O=C(O)c1ccc(C2C3C=CC(C3)C2[N+](=O)[O-])cc1 (stereo unspecified)
inactive: [1] 6.15% | [2] -18.8% | [3] -20.2% | [4] 5.85% | [5] -12.5% | [6] -35.5%
